In the library only some 3.4% were active in any assay of this set; here they are far more common.
Giardia FBPA inh-1: blocks Giardia fructose-bisphosphate aldolase activity; purified Giardia FBPA; Potency, µM (highest dose often 59.6 µM), for inactives: top-dose activity, negative = inhibition, actives largely listed as inhibitors; 0.71% of 290,000 active; AID 2451; further: nearly all actives have a fitted effect of over 55% in size
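Giardia FBPA (40 nM reagent) was preincubated 10 min at RT with compound (up to 57.5 uM final), then substrate plus GAPDH/TPI/NAD/arsenate coupling system with diaphorase/resazurin was added; resorufin fluorescence (525/598 nm) was read after 20 min.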
AmpC detergent: inhibitors of E. coli AmpC beta-lactamase with detergent | AmpC hydrolysis of nitrocefin, absorbance 480 nm, 0.01% Triton | AID 485294 | Potency, µM (titrated, usually from 114 µM), without a hit: top-dose activity change, negative = inhibition, most hits filed as inhibitors | 0.041% of 370,000 active;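 further: 0% = no-compound wells and -100% = no-enzyme wells; nearly all actives have a fitted effect of over 25% in size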
Target sequence (P00811 whole entry, looked up): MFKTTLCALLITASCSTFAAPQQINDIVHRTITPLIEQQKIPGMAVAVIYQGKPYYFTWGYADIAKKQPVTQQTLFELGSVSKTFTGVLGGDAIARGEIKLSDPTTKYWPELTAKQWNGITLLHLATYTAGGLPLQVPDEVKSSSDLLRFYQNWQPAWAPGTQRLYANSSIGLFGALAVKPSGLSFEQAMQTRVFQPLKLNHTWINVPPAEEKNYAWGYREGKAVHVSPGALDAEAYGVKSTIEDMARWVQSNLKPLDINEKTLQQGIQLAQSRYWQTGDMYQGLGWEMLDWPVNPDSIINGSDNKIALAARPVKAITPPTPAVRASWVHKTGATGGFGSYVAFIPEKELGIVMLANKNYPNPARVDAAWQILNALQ
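20 mM phosphate pH 7.0 + 0.01% (detergent screen) or 0.0001% Triton X-100; 5.3 nM AmpC reagent; cpd preinc 15 min RT; nitrocefin (800 uM stock) to start; A480 q20 s × 4 min; Activity was normalised to no-enzyme and no-compound control wells.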
Sm TGR inh: blocks Schistosoma mansoni thioredoxin glutathione reductase | Q962Y6 | purified TGR, DTNB reduction, TNB absorbance 405 nm | Potency, µM (titrated, usually from 114 µM), inactives show top-dose activity change, negative = inhibition, hits mostly inhibitors | 3% of 360,000 active; further: nearly all actives have a fitted effect of over 60% in size
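Kinetic colorimetric format: TGR-catalysed, NADPH-driven DTNB reduction monitored via TNB absorbance. Enzyme dispensed at 20 nM; compound exposure 15 min at room temperature before reaction start.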
RE007 growth inh: less growth of the S. pombe RE007 Vpr strain. S. pombe RE007 Vpr strain, BacTiter-Glo ATP luminescence, 24 h. 0.21% of 360,000 active. Potency, µM (titrated, usually from 92.2 µM), for the others: at the top dose activity change, negative = less growth, usual class: inhibitors; active means well fitted falling curve with a large enough effect; inconclusive means small, poorly fitted or top-dose-only effect; inactive means no such curve, though single readings can be large or run the other way; further: nearly all actives have a fitted effect of over 50% in size
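Fission yeast strain RE007, carrying one chromosomally integrated HIV-1 vpr copy, was seeded at OD 0.01 in PMG+AL medium with 23 nL pinned compound. After 24 h at 30 °C and 99% humidity, viability was read by BacTiter-Glo luminescence.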
AmpC no deterg: AmpC beta-lactamase inhibition without detergent | Potency, µM (titrated, usually from 57.1 µM), for the others: at the top dose activity change, negative = inhibition, hits mostly inhibitors | AID 485341 | 0.52% of 330,000 active | AmpC nitrocefin hydrolysis, absorbance 480 nm, 0.0001% Triton;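 further: plate controls were no compound for no effect and no enzyme for full effect; nearly all actives have a fitted effect of over 20% in size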
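20 mM phosphate pH 7.0 + 0.01% (detergent screen) or 0.0001% Triton X-100; 5.3 nM AmpC reagent; cpd preinc 15 min RT; nitrocefin (800 uM stock) to start; A480 q20 s × 4 min; Activity was normalised to no-enzyme and no-compound control wells.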
Giardia growth: Giardia lamblia growth inhibition | shares compounds with Giardia FBPA inh-1 | Giardia lamblia trophozoite growth inhibition | Potency, µM (series often up to 57.5 µM), for inactives: at the top dose activity change, negative = inhibition, usual class: inhibitors | 5% of 1,500 active;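 further: trophozoites exposed to compound for 48 h at 37 °C; nearly all actives have a fitted effect of over 70% in size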
Mammalian tox: toxic to mammalian cells in Giardia aldolase counter-screen; Potency, µM (top dose mostly 57.5 µM), for inactives: at the highest dose viability change, negative = toxicity, hits mostly inhibitors; mammalian cell viability counter-screen, qHTS; 4% of 1,500 active; shares compounds with Giardia FBPA inh-1;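 further: Chinese hamster ovary cells used as mammalian cytotoxicity surrogate; viability measured as cellular ATP by luminescence; compound exposure lasted 48 h before reading; nearly all actives have a fitted effect of over 60% in size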
Giardia FBPA inh-2: confirmation of Giardia fructose-bisphosphate aldolase inhibitors. 5% of 1,500 active. Potency, µM (top dose mostly 57.5 µM), without a hit: at the highest dose activity change, negative = inhibition, usual class: inhibitors. shares compounds with Giardia FBPA inh-1. purified Giardia aldolase enzyme activity, qHTS; further: nearly all actives have a fitted effect of over 45% in size
Rabbit FBPA inh: selectivity test for Giardia aldolase inhibitors: rabbit aldolase. shares compounds with Giardia FBPA inh-1. Rabbit muscle FBPA enzyme inhibition, selectivity counter-screen. Potency, µM (doses to about 57.5 µM), without a hit: top-dose activity, negative = inhibition, hits mostly inhibitors. 4% of 1,500 active. AID 2794; further: nearly all actives have a fitted effect of over 60% in size
GAPDH counter: GAPDH inhibition flagged for Giardia aldolase hits | shares compounds with Giardia FBPA inh-1 | GAPDH coupling enzyme counterscreen, biochemical, qHTS | Potency, µM (series often up to 57.5 µM), without a hit: at the top dose activity change, negative = inhibition, most hits filed as inhibitors | 6% of 1,500 active | AID 2795; further: nearly all actives have a fitted effect of over 55% in size
Active calls of the source: *; ? = inconclusive; . = not tested or not shown; [ ] = dose if it differs, or a comment. Unless noted, the call rests on the fitted dose curve; in most records, active means well fitted curve in the direction sought with a large enough effect; inconclusive means small, poorly fitted or top-dose-only effect, or another doubt; inactive means no such curve, though single readings can be large; an effect the other way counts as inactive or inconclusive. Unless noted, on the % scale 0 is the no-effect control and ±100 the full control effect; potency means the concentration at half of the fitted maximal effect.

SMILES	Giardia FBPA inh-1	AmpC detergent	Sm TGR inh	RE007 growth inh	AmpC no deterg	Giardia growth	Mammalian tox	Giardia FBPA inh-2	Rabbit FBPA inh	GAPDH counter
Oc1ccc(C=NNc2nc3ccccc3s2)c(O)c1	.	.	.	1%	.	.	.	.	.	.
O=C(NCCc1ccccc1)c1cnc2ccccc2n1	9%	3%	-9%	-5%	-4%	.	.	.	.	.
Nn1cnnc1N/N=C/c1ccc(Cl)cc1Cl	-30%	0%	4%	-4%	4%	-10%[38.3 µM]	?	5.8µM*	8.2µM*	9.2µM*
Cc1ccc(C2C(C#N)=C(N)SC(N)=C2C#N)cc1	?	?	?	11%	-48%	.	.	.	.	.
O=[N+]([O-])c1cc(C(F)(F)F)cc([N+](=O)[O-])c1Sc1n[nH]c(C(F)(F)F)n1	18µM*	-7%	0%	-24%	-21%	?	-6%	-6%	10%	-13%
COc1cc(C2NC(=O)C(C#N)=C(Nc3cccc(C)c3)S2)ccc1O (centres undefined)	14µM*	5%	0%	2%	-28%	7%[10.4 µM]	2%	-24%	4%	13%
CCC(C)[C@H]1CNC(=O)C(=O)N1CC(C)(C)C (some centres undefined)	.	.	.	2%	.	.	.	.	.	.
CSc1nc(-c2ccco2)nn1S(=O)(=O)c1ccccc1	11%	-7%	-7%	.	-7%	.	.	.	.	.
O=C(CSc1ncc2c(n1)-c1ccccc1N(Cc1ccc(F)cc1)S2(=O)=O)c1ccc(Br)cc1	.	-3%	-8%	.	.	.	.	.	.	.
CCCc1cc(=O)oc2cc(C)c3c(-c4ccccc4)c(C)oc3c12	.	15%	-2%	.	.	.	.	.	.	.
O=C(Nc1nc(-c2ccccn2)cs1)c1ccccc1-n1cnnn1	7.9µM*	3%	4%	-8%	-29%	20µM*	?	-4%	-16%	?
c1ccc(C2=NNC(c3ccccn3)=NN2)nc1	7.9µM*	-7%	-29%	-10%	-11%	?	0%	-26%	-23%	?
COc1ccc(Oc2ccc(N/C=C3/CCCC3=O)cc2)cc1	-15%	-12%	-15%	-3%	-23%	.	.	.	.	.
COc1cc(CN2CCN(S(=O)(=O)c3ccccc3)CC2)cc(OC)c1OC	25µM*	?	-37%	9%	13%	24%	-9%	-3%	0%	9%
CCOC(=O)c1cc(CC)sc1N1C(=O)CC(Sc2ncccc2C(=O)O)C1=O (centres undefined)	7%	?	25µM*	3%	-17%	.	.	.	.	.
CCOC(=O)c1ccc(N=Nc2c(C)[nH]n(-c3ccccc3)c2=O)cc1	10µM*	?	0%	-7%	-16%	?	9%	1%	1%	9%
CCC(C)c1ccc(NC(=O)CN(C)CC(=O)Nc2cccc(OC)c2)cc1 (centres undefined)	16µM*	5%	5%	11%	110%	?	3%	-7%	-3%	-3%
CCOc1ccccc1OCCOCCOc1ccccc1[N+](=O)[O-]	0%	?	-5%	-13%	14%	.	.	.	.	.
COc1ccc(NC(=O)CN(C)CC(=O)c2[nH]c(C)c(C(C)=O)c2C)cc1	.	3%	?	2%	-30%	.	.	.	.	.
COc1ccc(C(=O)N/N=C/C(C)c2ccccc2)cc1OC (centres undefined)	1%	3%	4%	2%	-15%	.	.	.	.	.
O=C(NC(=S)Nc1ccccc1[N+](=O)[O-])c1ccco1	16µM*	?	50µM*	-20%	-14%	35µM*	1%	-2%	-7%	3%
O=C(O)C1CC=C(Cl)CC1C(=O)NCC1OCCc2ccccc21 (centres undefined)	1%	4%	1%	2%	-11%	.	.	.	.	.
COc1ccc(CCNC(=O)/C(C#N)=C/c2ccc(OCC(=O)NCC3CCCO3)cc2)cc1OC (centres undefined)	-3%	0%	0%	-5%	113%	.	.	.	.	.
COc1cccc(N=Nc2c(C)[nH]n(-c3ccccc3)c2=O)c1	3.5µM*	?	0%	-7%	-27%	-16%[38.3 µM]	-3%	-11%	5%	-5%
Nn1c(Cc2ccccc2F)n[nH]c1=S	14µM*	6%	-1%	-5%	-11%	-19%	-3%	-4%	9%	0%
NS(=O)(=O)c1ccc(NC(=O)c2ccc(-c3ccccc3)cc2)cc1	-4%	-7%	13%	4%	-55%	.	.	.	.	.

From PubChem
